Source: the supplement of paper PMC7411054
Structures can show the parent of a compound that is named as a salt.

What was measured:
Conditions in all cases: treatment time: 24 h
[1] = system: WPMY1-ACTB-RAB5A; assay: lowest phenotypically active concentration; higher = less potent
Summary of the method: (§1)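 Two criteria together defined phenotypic activity: deviation and reproducibility. Deviation meant ≥3 of 4 wells beyond the 95th percentile of Euclidean distances in solvent control wells, and reproducibility meant a median replicate Pearson correlation above the 95th percentile of non-replicates. Wells had been treated for 24 h at 0.3, 1, 3 or 9 µM in fifteen gene-edited A549, HepG2 and WPMY1 reporter lines before live imaging.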

[2] = system: WPMY1-GM130-SQSTM1; assay: as above
Summary of the method: as §1

[3] = system: A549-ACTB-RAB5A; assay: phenotypically active (imaging signature differs from DMSO and reproducible) at any of 0.3-9 uM (binary (1 = active, 0 = inactive)); higher = active
Summary of the method: as §1

[4] = system: A549-CANX-COX4; assay: as above
Summary of the method: as §1

[5] = system: A549-GM130-SQSTM1; assay: as above
Summary of the method: as §1

[6] = system: A549-TP53BP1-CLTA; assay: as above
Summary of the method: as §1

[7] = system: A549-TUBA1B-RELA; assay: as above
Summary of the method: as §1

[8] = system: HepG2-ACTB-RAB5A; assay: as above
Summary of the method: as §1

[9] = system: HepG2-CANX-COX4; assay: as above
Summary of the method: as §1

[10] = system: HepG2-GM130-SQSTM1; assay: as above
Summary of the method: as §1

[11] = system: HepG2-TP53BP1-CLTA; assay: as above
Summary of the method: as §1

[12] = system: HepG2-TUBA1B-RELA; assay: as above
Summary of the method: as §1

[13] = system: WPMY1-ACTB-RAB5A; assay: as above
Summary of the method: as §1

[14] = system: WPMY1-CANX-COX4; assay: as above
Summary of the method: as §1

[15] = system: WPMY1-GM130-SQSTM1; assay: as above
Summary of the method: as §1

[16] = system: WPMY1-TP53BP1-CLTA; assay: as above
Summary of the method: as §1

[17] = system: WPMY1-TUBA1B-RELA; assay: as above
Summary of the method: as §1

[18] = system: HepG2-TUBA1B-RELA; assay: lowest phenotypically active concentration; higher = less potent
Summary of the method: as §1

[19] = system: WPMY1-TUBA1B-RELA; assay: as above
Summary of the method: as §1

Cc1ccc(-n2sc3ccccc3c2=O)cc1
lowest phenotypically active concentration [1]: 9 µM | lowest phenotypically active concentration [2]: 9 µM | phenotypically active [3]: 0 (inactive) | phenotypically active [4]: 0 (inactive) | phenotypically active [5]: 0 (inactive) | phenotypically active [6]: 0 (inactive) | phenotypically active [7]: 0 (inactive) | phenotypically active [8]: 0 (inactive) | phenotypically active [9]: 1 (active) | phenotypically active [10]: 1 (active) | phenotypically active [11]: 0 (inactive) | phenotypically active [12]: 0 (inactive) | phenotypically active [13]: 1 (active) | phenotypically active [14]: 0 (inactive) | phenotypically active [15]: 1 (active) | phenotypically active [16]: 0 (inactive) | phenotypically active [17]: 0 (inactive)

CC(C)N(CCCNC(=O)Nc1ccc(C(C)(C)C)cc1)C[C@H]1O[C@@H](n2ccc3c(N)ncnc32)[C@H](O)[C@@H]1O
lowest phenotypically active concentration [18]: ≤ 0.3 µM | lowest phenotypically active concentration [19]: 3 µM | phenotypically active [3]: 0 (inactive) | phenotypically active [4]: 0 (inactive) | phenotypically active [5]: 0 (inactive) | phenotypically active [6]: 0 (inactive) | phenotypically active [7]: 0 (inactive) | phenotypically active [8]: 1 (active) | phenotypically active [9]: 0 (inactive) | phenotypically active [10]: 1 (active) | phenotypically active [11]: 1 (active) | phenotypically active [12]: 1 (active) | phenotypically active [13]: 0 (inactive) | phenotypically active [14]: 0 (inactive) | phenotypically active [15]: 0 (inactive) | phenotypically active [16]: 0 (inactive) | phenotypically active [17]: 1 (active)

CCCCCCCCCCCCC/C=C/[C@H](O)[C@H](N)CO [D-erythro-Sphingosine (synthetic)]
lowest phenotypically active concentration [2]: 9 µM | phenotypically active [3]: 0 (inactive) | phenotypically active [4]: 0 (inactive) | phenotypically active [5]: 1 (active) | phenotypically active [6]: 0 (inactive) | phenotypically active [7]: 0 (inactive) | phenotypically active [8]: 0 (inactive) | phenotypically active [9]: 0 (inactive) | phenotypically active [10]: 0 (inactive) | phenotypically active [11]: 0 (inactive) | phenotypically active [12]: 0 (inactive) | phenotypically active [13]: 0 (inactive) | phenotypically active [14]: 0 (inactive) | phenotypically active [15]: 1 (active) | phenotypically active [16]: 0 (inactive) | phenotypically active [17]: 0 (inactive)

CCOc1nc(NC(=O)Cc2cc(OC)ccc2OC)cc(N)c1C#N
phenotypically active [3]: 0 (inactive) | phenotypically active [4]: 0 (inactive) | phenotypically active [5]: 0 (inactive) | phenotypically active [6]: 0 (inactive) | phenotypically active [7]: 1 (active) | phenotypically active [8]: 0 (inactive) | phenotypically active [9]: 0 (inactive) | phenotypically active [10]: 0 (inactive) | phenotypically active [11]: 0 (inactive) | phenotypically active [12]: 0 (inactive) | phenotypically active [13]: 0 (inactive) | phenotypically active [14]: 0 (inactive) | phenotypically active [15]: 0 (inactive) | phenotypically active [16]: 0 (inactive) | phenotypically active [17]: 0 (inactive)

CNC(=C[N+](=O)[O-])NCCSCc1ccc(CN(C)C)o1 [ranitidine]
phenotypically active [3]: 0 (inactive) | phenotypically active [4]: 0 (inactive) | phenotypically active [5]: 0 (inactive) | phenotypically active [6]: 0 (inactive) | phenotypically active [7]: 0 (inactive) | phenotypically active [8]: 0 (inactive) | phenotypically active [9]: 0 (inactive) | phenotypically active [10]: 1 (active) | phenotypically active [11]: 0 (inactive) | phenotypically active [12]: 0 (inactive) | phenotypically active [13]: 0 (inactive) | phenotypically active [14]: 0 (inactive) | phenotypically active [15]: 0 (inactive) | phenotypically active [16]: 0 (inactive) | phenotypically active [17]: 0 (inactive)

Nc1ncnc2c1ncn2[C@@H]1O[C@H](CO)[C@@H](O)[C@H]1O [Adenosine]
phenotypically active [3]: 0 (inactive) | phenotypically active [4]: 0 (inactive) | phenotypically active [5]: 0 (inactive) | phenotypically active [6]: 0 (inactive) | phenotypically active [7]: 0 (inactive) | phenotypically active [8]: 1 (active) | phenotypically active [9]: 0 (inactive) | phenotypically active [10]: 0 (inactive) | phenotypically active [11]: 0 (inactive) | phenotypically active [12]: 0 (inactive) | phenotypically active [13]: 0 (inactive) | phenotypically active [14]: 0 (inactive) | phenotypically active [15]: 0 (inactive) | phenotypically active [16]: 0 (inactive) | phenotypically active [17]: 0 (inactive)

CC1=C(/C=C/C(C)=C/C=C/C(C)=C/C(=O)O)C(C)(C)CCC1 [isotretinoin]
phenotypically active [3]: 0 (inactive) | phenotypically active [4]: 0 (inactive) | phenotypically active [5]: 0 (inactive) | phenotypically active [6]: 0 (inactive) | phenotypically active [7]: 0 (inactive) | phenotypically active [8]: 0 (inactive) | phenotypically active [9]: 1 (active) | phenotypically active [10]: 0 (inactive) | phenotypically active [11]: 0 (inactive) | phenotypically active [12]: 0 (inactive) | phenotypically active [13]: 0 (inactive) | phenotypically active [14]: 0 (inactive) | phenotypically active [15]: 0 (inactive) | phenotypically active [16]: 1 (active) | phenotypically active [17]: 0 (inactive)

CC(C)(C)c1ccc(C(=O)Nc2cn3cc(-n4ccnc4)ccc3n2)cc1
phenotypically active [3]: 0 (inactive) | phenotypically active [4]: 0 (inactive) | phenotypically active [5]: 0 (inactive) | phenotypically active [6]: 0 (inactive) | phenotypically active [7]: 0 (inactive) | phenotypically active [8]: 1 (active) | phenotypically active [9]: 0 (inactive) | phenotypically active [10]: 0 (inactive) | phenotypically active [11]: 0 (inactive) | phenotypically active [12]: 0 (inactive) | phenotypically active [13]: 0 (inactive) | phenotypically active [14]: 0 (inactive) | phenotypically active [15]: 0 (inactive) | phenotypically active [16]: 0 (inactive) | phenotypically active [17]: 0 (inactive)

Cc1nc[nH]c1C1CCN(c2nc3cccc4c3n2CCC4=O)CC1
phenotypically active [3]: 0 (inactive) | phenotypically active [4]: 0 (inactive) | phenotypically active [5]: 0 (inactive) | phenotypically active [6]: 0 (inactive) | phenotypically active [7]: 0 (inactive) | phenotypically active [8]: 0 (inactive) | phenotypically active [9]: 0 (inactive) | phenotypically active [10]: 0 (inactive) | phenotypically active [11]: 1 (active) | phenotypically active [12]: 0 (inactive) | phenotypically active [13]: 0 (inactive) | phenotypically active [14]: 0 (inactive) | phenotypically active [15]: 0 (inactive) | phenotypically active [16]: 0 (inactive) | phenotypically active [17]: 0 (inactive)

COc1ccc(C[C@@H]2c3cc(OC)c(OC)cc3CC[N@+]2(C)CCC(=O)OCCCCCOC(=O)CC[N@@+]2(C)CCc3cc(OC)c(OC)cc3[C@H]2Cc2ccc(OC)c(OC)c2)cc1OC [Cisatracurium besylate]
lowest phenotypically active concentration [2]: 9 µM | phenotypically active [3]: 0 (inactive) | phenotypically active [4]: 0 (inactive) | phenotypically active [5]: 0 (inactive) | phenotypically active [6]: 0 (inactive) | phenotypically active [7]: 0 (inactive) | phenotypically active [8]: 0 (inactive) | phenotypically active [9]: 0 (inactive) | phenotypically active [10]: 1 (active) | phenotypically active [11]: 0 (inactive) | phenotypically active [12]: 0 (inactive) | phenotypically active [13]: 0 (inactive) | phenotypically active [14]: 0 (inactive) | phenotypically active [15]: 1 (active) | phenotypically active [16]: 0 (inactive) | phenotypically active [17]: 0 (inactive)

COC(=O)C1=C(C)NC(C)=C(C(=O)OC)C1c1ccccc1[N+](=O)[O-] [nifedipine]
lowest phenotypically active concentration [2]: 9 µM | phenotypically active [3]: 0 (inactive) | phenotypically active [4]: 0 (inactive) | phenotypically active [5]: 0 (inactive) | phenotypically active [6]: 0 (inactive) | phenotypically active [7]: 0 (inactive) | phenotypically active [8]: 0 (inactive) | phenotypically active [9]: 0 (inactive) | phenotypically active [10]: 0 (inactive) | phenotypically active [11]: 0 (inactive) | phenotypically active [12]: 0 (inactive) | phenotypically active [13]: 0 (inactive) | phenotypically active [14]: 0 (inactive) | phenotypically active [15]: 1 (active) | phenotypically active [16]: 0 (inactive) | phenotypically active [17]: 0 (inactive)

COC(=O)[C@H]1[C@H]2C[C@H]3c4[nH]c5ccccc5c4CCN3C[C@H]2CC[C@@H]1O [Rauwolscine hydrochloride]
lowest phenotypically active concentration [2]: 3 µM | phenotypically active [3]: 0 (inactive) | phenotypically active [4]: 0 (inactive) | phenotypically active [5]: 0 (inactive) | phenotypically active [6]: 0 (inactive) | phenotypically active [7]: 0 (inactive) | phenotypically active [8]: 0 (inactive) | phenotypically active [9]: 0 (inactive) | phenotypically active [10]: 0 (inactive) | phenotypically active [11]: 0 (inactive) | phenotypically active [12]: 0 (inactive) | phenotypically active [13]: 0 (inactive) | phenotypically active [14]: 0 (inactive) | phenotypically active [15]: 1 (active) | phenotypically active [16]: 0 (inactive) | phenotypically active [17]: 0 (inactive)
